Calls of active or inactive are those of the source. The calls were made as follows, unless noted: active = hit-call score of the fitted dose curve at least 0.9, where 1 is the maximum; inactive = score below 0.9.
Tests used:
[1] = read-out: Protein phosphatase 2A (PPP2R4), PTPA (gene 5524); test: LTEA_HepaRG_PPP2R4: Life Technologies and Expression Analysis (LTEA) Assay for Protein phosphatase 2A (PPP2R4) using HepaRG (AID 2283522); conditions: mRNA level, 48 h; actives raise or lower the signal
Outline: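 Expression was quantified by Fluidigm qRT-PCR normalised to three housekeeping genes after 48 h treatment. Human HepaRG cells received an 8-point series from 100 µM downward by half-logs, in duplicate with 0.5% DMSO vehicle and 1 mM phenobarbital as induction control.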

[2] = read-out: Phosphatase and tensin (PTEN), PTEN (gene 5728); test: LTEA_HepaRG_PTEN: Life Technologies and Expression Analysis (LTEA) Assay for Phosphatase and tensin (PTEN) using HepaRG (AID 2283523); conditions: mRNA level, 48 h; actives raise or lower the signal
Outline: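 HepaRG, 48 h exposure, 8-pt half-log series from 100 uM top, 0.5% DMSO vehicle, duplicates. Readout: Fluidigm qRT-PCR of PTEN transcript; housekeeping normalization (ACTB, GAPDH, POLR2A). Gain or loss fitted relative to DMSO baseline.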

[3] = read-out: solute carrier (SLC22A1), SLC22A1 (gene 6580); test: LTEA_HepaRG_SLC22A1: Life Technologies and Expression Analysis (LTEA) Assay for solute carrier (SLC22A1) using HepaRG (AID 2283524); conditions: mRNA level, 48 h; actives raise or lower the signal;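 as to AC50: differentiated human HepaRG liver cells in serum-free induction medium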
Outline: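 qRT-PCR readout (TaqMan, Fluidigm arrays) of SLC22A1 transcript, normalized to three housekeeping genes; bidirectional curve fit relative to 0.5% DMSO vehicle. Differentiated human HepaRG cells, 48 h chemical exposure, top concentration 100 uM, half-log steps, eight points.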

[4] = read-out: Pyruvate Dehydrogenase Kinase 4 (PDK4), PDK4 (gene 5166); test: LTEA_HepaRG_PDK4: Life Technologies and Expression Analysis (LTEA) Assay for Pyruvate Dehydrogenase Kinase 4 (PDK4) using HepaRG (AID 2283525); conditions: mRNA level, 48 h; actives raise or lower the signal
Outline: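 HepaRG (human liver line), 48 h chemical exposure, 8-pt half-log CRC top 100 uM, 0.5% DMSO vehicle, duplicates. Readout: TaqMan qRT-PCR of PDK4 mRNA, housekeeping-normalized; gain/loss fit relative to DMSO baseline.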

[5] = read-out: NAD(P)H dehydrogenase [quinone] 1 (NQO1), NQO1 (gene 1728); test: LTEA_HepaRG_NQO1: Life Technologies and Expression Analysis (LTEA) Assay for NAD(P)H dehydrogenase [quinone] 1 (NQO1) using HepaRG (AID 2283526); conditions: mRNA level, 48 h; actives raise or lower the signal
Outline: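 NQO1 transcript induction or loss measured by TaqMan qRT-PCR, referenced to three housekeeping genes and fitted bidirectionally against 0.5% DMSO. HepaRG cultures exposed 48 h, duplicate, eight-point half-log series, top 100 uM.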

[6] = read-out: Nuclear factor erythroid 2-related factor 2 (Homo sapiens) (UniProt Q16236); test: LTEA_HepaRG_NFE2L2: Life Technologies and Expression Analysis (LTEA) Assay for Nuclear factor erythroid 2-related factor 2 (NFE2L2) Transcription Factor using HepaRG (AID 2283527); conditions: mRNA level, 48 h; actives raise or lower the signal
Outline: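 HepaRG, 48 h dosing, 8-pt half-log series from 100 uM in 0.5% DMSO, duplicates. Read-out: NFE2L2 mRNA by qRT-PCR (ACTB/GAPDH/POLR2A normalization). Bidirectional curve fit vs DMSO baseline.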

[7] = read-out: succinate dehydrogenase complex iron sulfur subunit B (SDHB), SDHB (gene 6390); test: LTEA_HepaRG_SDHB: Life Technologies and Expression Analysis (LTEA) Assay for succinate dehydrogenase complex iron sulfur subunit B (SDHB) using HepaRG (AID 2283528); conditions: mRNA level, 48 h; actives raise or lower the signal
Outline: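 SDHB transcript level read by TaqMan qRT-PCR, housekeeping-normalised (ACTB, GAPDH, POLR2A), after 48 h chemical treatment of plated HepaRG cells; eight concentrations top 100 uM, half-log steps, 0.5% DMSO, duplicates; fitted both directions against DMSO.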

[8] = read-out: Signal transducer and activator of transcription 3 (Homo sapiens) (UniProt P40763); test: LTEA_HepaRG_STAT3: Life Technologies and Expression Analysis (LTEA) Assay for Signal transducer and activator of transcription (STAT3) using HepaRG (AID 2283529); conditions: mRNA level, 48 h; actives raise or lower the signal
Outline: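 HepaRG, 48 h exposure, 8-pt half-log series (top 100 uM), 0.5% DMSO vehicle, duplicates. Readout: STAT3 transcript by Fluidigm qRT-PCR, housekeeping-normalized; bidirectional fit vs DMSO baseline.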

[9] = read-out: solute carrier (SLCO1B1), SLCO1B1 (gene 10599); test: LTEA_HepaRG_SLCO1B1: Life Technologies and Expression Analysis (LTEA) Assay for solute carrier (SLCO1B1) using HepaRG (AID 2283530); conditions: mRNA level, 48 h; actives raise or lower the signal
Outline: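 SLCO1B1 transcript levels were quantified by TaqMan qRT-PCR using three housekeeping genes for normalization. This followed 48 h chemical exposure (100 uM top, half-log, 8 points, 0.5% DMSO) of HepaRG liver cells, with gain or loss fitted relative to DMSO.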

[10] = read-out: sulfotransferase 2A1 (SULT2A1), SULT2A1 (gene 6822); test: LTEA_HepaRG_SULT2A1: Life Technologies and Expression Analysis (LTEA) Assay for sulfotransferase 2A1 (SULT2A1) using HepaRG (AID 2283531); conditions: mRNA level, 48 h; actives raise or lower the signal
Outline: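 Expression change of SULT2A1, by qRT-PCR with three housekeeping-gene normalization, was scored bidirectionally versus DMSO. Cells: differentiated HepaRG, dosed in duplicate for 48 h across 8 points, highest 100 µM, half-log dilution, 0.5% DMSO.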

[11] = read-out: Transforming Growth Factor (TGFA), TGFA (gene 7039); test: LTEA_HepaRG_TGFA: Life Technologies and Expression Analysis (LTEA) Assay for Transforming Growth Factor (TGFA) using HepaRG (AID 2283532); conditions: mRNA level, 48 h; actives raise or lower the signal
Outline: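 qRT-PCR read-out of TGFA transcript, normalized to three housekeeping genes, fitted bidirectionally against 0.5% DMSO baseline. Human HepaRG cultures received chemicals for 48 h at eight half-log concentrations, top 100 uM.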

[12] = read-out: Transforming Growth Factor (TGFB1), TGFB1 (gene 7040); test: LTEA_HepaRG_TGFB1: Life Technologies and Expression Analysis (LTEA) Assay for Transforming Growth Factor (TGFB1) Transporter using HepaRG (AID 2283533); conditions: mRNA level, 48 h; actives raise or lower the signal
Outline: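 TGFB1 transcript measured by qRT-PCR with normalisation to three housekeeping genes (ACTB, GAPDH, POLR2A); human HepaRG line treated in duplicate for 48 hr with an 8-point series topping at 100 uM, 0.5% DMSO vehicle, bidirectionally fitted.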

TIMP1, TIMP1 (gene 7076) = test: LTEA_HepaRG_TIMP1: Life Technologies and Expression Analysis (LTEA) Assay for TIMP1 using HepaRG (AID 2283534); conditions: mRNA level, 48 h; actives raise or lower the signal
Outline: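 Bidirectional change in TIMP1 transcript versus 0.5% DMSO, measured by TaqMan qRT-PCR with three housekeeping genes for normalization. HepaRG human liver cells dosed 48 h in duplicate, top concentration 100 uM with half-log dilutions.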

[13] = read-out: Tumor necrosis factor receptor 1 (TNFRSF1A), TNFRSF1A (gene 7132); test: LTEA_HepaRG_TNFRSF1A: Life Technologies and Expression Analysis (LTEA) Assay for Tumor necrosis factor receptor 1 (TNFRSF1A) using HepaRG (AID 2283535); conditions: mRNA level, 48 h; actives raise or lower the signal
Outline: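 mRNA measured by qRT-PCR (TaqMan, Fluidigm arrays) against ACTB/GAPDH/POLR2A housekeepers after 48 h chemical exposure of HepaRG cells. Top concentration 100 uM, half-log 8-point series, duplicates; vehicle 0.5% DMSO, both fit directions.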

[14] = read-out: Thyroid Hormone Responsive (THRSP), THRSP (gene 7069); test: LTEA_HepaRG_THRSP: Life Technologies and Expression Analysis (LTEA) Assay for Thyroid Hormone Responsive (THRSP) using HepaRG (AID 2283536); conditions: mRNA level, 48 h; actives raise or lower the signal
Outline: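 qRT-PCR read-out (Fluidigm TaqMan), housekeeping-normalized (ACTB/GAPDH/POLR2A). HepaRG, 48 h chemical exposure, 8-pt half-log series from 100 uM in 0.5% DMSO, duplicates. Bidirectional curve fit vs 0.5% DMSO baseline.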

[15] = read-out: Cellular tumor antigen p53 (Homo sapiens) (UniProt P04637); test: LTEA_HepaRG_TP53: Life Technologies and Expression Analysis (LTEA) Assay for Tumor Protein P53 (TP53) using HepaRG (AID 2283537); conditions: mRNA level, 48 h; actives raise or lower the signal
Outline: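 TP53 transcript measured by qRT-PCR, normalized to three housekeeping genes, after 48 h treatment of human HepaRG cultures with chemicals from 100 uM downward in half-log steps (0.5% DMSO vehicle, serum-free induction medium). Up- or down-regulation fitted against DMSO.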

[16] = read-out: UDP glucuronosyltransferase (UGT1A1), UGT1A1 (gene 54658); test: LTEA_HepaRG_UGT1A1: Life Technologies and Expression Analysis (LTEA) Assay for UDP glucuronosyltransferase (UGT1A1) using HepaRG (AID 2283538); conditions: mRNA level, 48 h; actives raise or lower the signal
Outline: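 UGT1A1 transcript level, measured by qRT-PCR with three housekeeping genes for normalization, after 48 h treatment of human HepaRG cells (0.5% DMSO, duplicates, up to 100 uM, half-log steps, 8 points). Curves fit both directions against DMSO baseline.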

[17] = read-out: UDP glucuronosyltransferase (UGT1A6), UGT1A6 (gene 54578); test: LTEA_HepaRG_UGT1A6: Life Technologies and Expression Analysis (LTEA) Assay for UDP glucuronosyltransferase (UGT1A6) using HepaRG (AID 2283539); conditions: mRNA level, 48 h; actives raise or lower the signal
Outline: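 Expression was quantified by TaqMan qRT-PCR on Fluidigm arrays with ACTB/GAPDH/POLR2A normalization and bidirectional fitting against 0.5% DMSO. HepaRG cells (~100,000/well) were treated in duplicate for 48 h at eight half-log concentrations up to 100 uM in serum-free induction medium.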

[18] = read-out: X-box binding protein 1 (XBP1), XBP1 (gene 7494); test: LTEA_HepaRG_XBP1: Life Technologies and Expression Analysis (LTEA) Assay for X-box binding protein 1 (XBP1) using HepaRG (AID 2283540); conditions: mRNA level, 48 h; actives raise or lower the signal
Outline: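 XBP1 transcript by qRT-PCR (housekeeping-normalized: ACTB, GAPDH, POLR2A) after 48 h chemical treatment of HepaRG cells, 8-point half-log series topping at 100 uM, vehicle 0.5% DMSO. Gain and loss of signal fitted relative to DMSO.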

[19] = LTEA_HepaRG_LDH_cytotoxicity: Cytotoxicity Assessment in the Life Technologies and Expression Analysis (LTEA) Assay (AID 2283563; active = hit-call score of the fitted dose curve at least 0.9, where 1 is the maximum;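 as to AC50: LDH activity released into spent culture medium as a marker of cell death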)
Outline: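 LDH release into culture medium read after 48 h chemical treatment of HepaRG cells. Duplicate wells, eight-point half-log series topping at 100 uM, 0.5% DMSO vehicle and baseline.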

Measured: AC50

Signal transducer and activator of transcription 3 (Homo sapiens), sequence (P40763 whole entry, looked up): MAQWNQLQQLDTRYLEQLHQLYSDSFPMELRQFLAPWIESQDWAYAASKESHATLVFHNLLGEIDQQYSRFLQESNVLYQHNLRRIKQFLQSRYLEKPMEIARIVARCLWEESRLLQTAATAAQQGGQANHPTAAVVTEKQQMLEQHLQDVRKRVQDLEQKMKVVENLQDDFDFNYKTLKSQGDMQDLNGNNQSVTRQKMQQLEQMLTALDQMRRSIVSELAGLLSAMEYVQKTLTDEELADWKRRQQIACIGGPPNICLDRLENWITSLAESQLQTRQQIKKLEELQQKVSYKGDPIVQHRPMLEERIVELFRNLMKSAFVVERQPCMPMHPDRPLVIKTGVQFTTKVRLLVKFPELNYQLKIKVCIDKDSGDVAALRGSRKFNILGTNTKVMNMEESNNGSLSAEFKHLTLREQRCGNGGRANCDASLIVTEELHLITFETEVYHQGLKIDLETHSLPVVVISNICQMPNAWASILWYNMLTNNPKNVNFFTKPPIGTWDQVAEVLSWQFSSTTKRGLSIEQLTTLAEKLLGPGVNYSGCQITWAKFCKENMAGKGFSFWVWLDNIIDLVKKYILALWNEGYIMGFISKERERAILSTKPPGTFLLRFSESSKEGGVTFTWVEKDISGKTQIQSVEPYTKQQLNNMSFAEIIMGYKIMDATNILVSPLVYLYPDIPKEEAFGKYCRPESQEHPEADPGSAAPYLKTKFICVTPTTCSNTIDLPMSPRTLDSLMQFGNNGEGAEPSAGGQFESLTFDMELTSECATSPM
Nuclear factor erythroid 2-related factor 2 (Homo sapiens), sequence (Q16236 whole entry, looked up): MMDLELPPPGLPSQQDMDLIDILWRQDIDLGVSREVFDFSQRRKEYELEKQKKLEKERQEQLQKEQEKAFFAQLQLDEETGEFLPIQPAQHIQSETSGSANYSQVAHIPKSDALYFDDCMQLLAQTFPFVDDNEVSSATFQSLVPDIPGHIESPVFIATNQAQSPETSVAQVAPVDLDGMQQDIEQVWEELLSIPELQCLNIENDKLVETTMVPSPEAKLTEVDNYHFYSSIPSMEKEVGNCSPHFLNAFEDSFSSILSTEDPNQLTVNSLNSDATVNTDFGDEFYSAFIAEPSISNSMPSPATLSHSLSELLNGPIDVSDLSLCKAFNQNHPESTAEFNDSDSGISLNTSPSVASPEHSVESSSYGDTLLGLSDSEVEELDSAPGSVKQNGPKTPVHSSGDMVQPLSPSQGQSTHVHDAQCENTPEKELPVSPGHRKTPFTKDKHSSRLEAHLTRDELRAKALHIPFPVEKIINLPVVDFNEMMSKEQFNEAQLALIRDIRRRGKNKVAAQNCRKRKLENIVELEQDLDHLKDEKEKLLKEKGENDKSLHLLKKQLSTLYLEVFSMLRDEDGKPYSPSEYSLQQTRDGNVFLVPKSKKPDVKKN
Cellular tumor antigen p53 (Homo sapiens), sequence (P04637 whole entry, looked up): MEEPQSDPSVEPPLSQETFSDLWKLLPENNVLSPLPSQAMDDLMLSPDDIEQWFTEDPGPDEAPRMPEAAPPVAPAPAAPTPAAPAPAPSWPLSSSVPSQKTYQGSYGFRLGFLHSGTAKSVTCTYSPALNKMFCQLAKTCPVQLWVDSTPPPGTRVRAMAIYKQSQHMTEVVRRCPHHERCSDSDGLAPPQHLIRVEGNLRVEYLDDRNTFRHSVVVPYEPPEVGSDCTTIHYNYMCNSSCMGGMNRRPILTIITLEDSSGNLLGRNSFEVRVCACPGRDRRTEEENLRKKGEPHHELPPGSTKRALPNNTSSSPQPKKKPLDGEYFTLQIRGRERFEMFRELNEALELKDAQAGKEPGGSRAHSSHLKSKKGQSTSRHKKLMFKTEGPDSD

CN(C)[C@@H]1C(=O)C(C(N)=O)=C(O)[C@@]2(O)C(=O)C3=C(O)c4c(O)cccc4[C@@](C)(O)[C@H]3C[C@@H]12
inactive: all assays above

Nc1cc(Cl)cc(C(=O)O)c1Cl
inactive: all assays above

Clc1ccc(C(c2ccc(Cl)cc2)C(Cl)Cl)cc1
active: [3] 78.2 µM | [14] 90.5 µM | [16] 6.66 µM
inactive: all other assays above

Nc1ccc(Cl)cc1N
active: [1] 26.3 µM | [2] 32.6 µM | [3] 18.9 µM | [5] 78 µM | [6] 12.2 µM | [7] 21.6 µM | [9] 20.9 µM | [10] 35.4 µM | [11] 16.1 µM | [12] 12.9 µM | [13] 50 µM | [14] 19.3 µM | [15] 12.4 µM | [16] 37.8 µM | [18] 21 µM | [19] 35.2 µM
inactive: [4] | [8] | TIMP1, TIMP1 (gene 7076)

Cc1ccc(N)c(N)c1
active: [16] 50 µM
not listed: [17]
inactive: all other assays above

c1ccc2c(c1)-c1cccc3cccc-2c13
active: [16] 16.1 µM
not listed: [17] | [19]
inactive: all other assays above

CCC(C)c1ccc(O)cc1 (stereo not given)
active: [8] 0.361 µM
not listed: [17]
inactive: all other assays above

Reference: PubChem BioAssay (EPA / NIEHS)
